Measurements published in PubChem BioAssay (EPA / NIEHS).
Where “and” joins values, the source holds several entries; their conditions need not be identical. Equal values may be shown once. Records with an inconclusive call do not appear. Where a structure was tested more than once in an assay, its records may differ in their call. Calls of active or inactive are those of the source. How the source made its calls, unless noted: active means hit-call score of the fitted dose curve at least 0.9, where 1 is the maximum; inconclusive means response in the unintended direction; inactive means score below 0.9.

Assays:
[1] = target: Estrogen receptor beta (Homo sapiens) (UniProt Q92731); assay: OT_ER_ERbERb_1440: Odyssey Thera (OT) 24-hour HEK293T Protein-Complementation Assay for Estrogen Receptor-beta/-beta Homodimer (AID 2283380);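 further: scored as signal increase over DMSO baseline for both agonists and antagonists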
Sequence of Estrogen receptor beta (Homo sapiens) (Q92731 whole entry, looked up, the tested form may be a part): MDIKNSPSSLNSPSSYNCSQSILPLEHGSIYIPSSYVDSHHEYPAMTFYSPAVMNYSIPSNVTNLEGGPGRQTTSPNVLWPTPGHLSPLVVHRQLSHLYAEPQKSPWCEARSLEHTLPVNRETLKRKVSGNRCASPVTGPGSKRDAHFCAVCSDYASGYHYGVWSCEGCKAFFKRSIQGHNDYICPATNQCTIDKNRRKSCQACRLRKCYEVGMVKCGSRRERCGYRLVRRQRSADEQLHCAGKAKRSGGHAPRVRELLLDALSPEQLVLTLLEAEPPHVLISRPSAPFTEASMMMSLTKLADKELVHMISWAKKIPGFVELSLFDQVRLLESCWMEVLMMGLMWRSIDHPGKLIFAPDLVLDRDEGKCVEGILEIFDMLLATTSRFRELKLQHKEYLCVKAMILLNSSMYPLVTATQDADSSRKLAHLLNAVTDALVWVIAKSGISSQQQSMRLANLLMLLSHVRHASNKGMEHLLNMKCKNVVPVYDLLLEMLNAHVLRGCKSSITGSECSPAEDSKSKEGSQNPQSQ
Procedure, shortened: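 HEK293T cells stably expressing ER beta LBD (aa 310-547) homodimer fragment-complementation reporter, dosed 24 h. Cells formaldehyde-fixed, Draq5-stained; gain in nuclear (agonist) or nuclear plus cytoplasmic (antagonist) fluorescence versus DMSO read by laser scanning cytometry.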

[2] = target: Bile acid receptor (Homo sapiens) (UniProt Q96RI1); assay: OT_FXR_FXRSRC1_1440: Odyssey Thera (OT) 24-hour HEK293T Protein-Complementation Assay for Farnesoid X receptor/SRC-1 Co-activator (AID 2283384)
Sequence of Bile acid receptor (Homo sapiens) (Q96RI1 whole entry, looked up, the tested form may be a part): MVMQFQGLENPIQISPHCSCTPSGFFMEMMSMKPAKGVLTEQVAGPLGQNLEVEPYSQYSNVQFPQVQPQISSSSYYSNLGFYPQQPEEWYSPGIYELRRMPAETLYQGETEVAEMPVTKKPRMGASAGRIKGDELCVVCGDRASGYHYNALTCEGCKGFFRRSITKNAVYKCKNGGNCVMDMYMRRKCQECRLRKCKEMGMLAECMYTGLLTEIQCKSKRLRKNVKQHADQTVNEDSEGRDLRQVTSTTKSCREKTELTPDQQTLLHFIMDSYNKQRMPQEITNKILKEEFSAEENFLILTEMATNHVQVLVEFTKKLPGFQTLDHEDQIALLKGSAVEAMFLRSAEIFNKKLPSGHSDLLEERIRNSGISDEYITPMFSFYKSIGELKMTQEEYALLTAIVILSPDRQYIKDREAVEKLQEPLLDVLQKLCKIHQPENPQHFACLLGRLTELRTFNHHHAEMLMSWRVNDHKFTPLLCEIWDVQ
Procedure, shortened: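 Fluorescence readout, 24 h post-dose, HEK293T; FXR and SRC-1 fused to complementary reporter fragments, association reconstitutes signal. Positive-direction fit vs DMSO baseline.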

[3] = target: Peroxisome proliferator-activated receptor gamma (Homo sapiens) (UniProt P37231); assay: OT_PPARg_PPARgSRC1_0480: Odyssey Thera (OT) 8-hour Protein-Complementation Assay for Peroxisome Proliferator-activated Receptor Gamma / SRC-1 Co-activator (AID 2283387);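 further: nuclear to cytoplasmic split Venus YFP fluorescence ratio reporting PPARg SRC-1 interaction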
Sequence of Peroxisome proliferator-activated receptor gamma (Homo sapiens) (P37231 whole entry, looked up, the tested form may be a part): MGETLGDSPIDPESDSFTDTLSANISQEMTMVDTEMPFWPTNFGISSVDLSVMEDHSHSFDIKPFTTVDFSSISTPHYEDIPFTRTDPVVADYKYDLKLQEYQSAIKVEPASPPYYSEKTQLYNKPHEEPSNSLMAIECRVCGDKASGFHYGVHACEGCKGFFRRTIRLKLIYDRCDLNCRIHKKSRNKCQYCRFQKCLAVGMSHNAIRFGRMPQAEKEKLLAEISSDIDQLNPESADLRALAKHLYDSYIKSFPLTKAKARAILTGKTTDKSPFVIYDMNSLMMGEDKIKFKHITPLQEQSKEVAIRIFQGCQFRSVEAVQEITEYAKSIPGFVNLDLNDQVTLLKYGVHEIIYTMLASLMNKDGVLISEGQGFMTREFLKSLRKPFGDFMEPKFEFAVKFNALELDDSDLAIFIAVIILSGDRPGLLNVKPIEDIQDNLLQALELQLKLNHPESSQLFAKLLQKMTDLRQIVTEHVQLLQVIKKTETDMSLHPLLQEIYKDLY
Procedure, shortened: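 Split-YFP (IFP1/IFP2) PPARg/SRC-1 reporter, HEK293T, 37 °C, 5% CO2; 8 h compound; formaldehyde fix + Draq5; high-content imaging, N/C ratio, ≥350 cells/image, positive direction vs DMSO.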

[4] = target: Peroxisome proliferator-activated receptor gamma (Homo sapiens) (UniProt P37231); assay: OT_PPARg_PPARgSRC1_1440: Odyssey Thera (OT) 24-hour Protein-Complementation Assay for Peroxisome Proliferator-activated Receptor Gamma/ SRC-1 Co-activator (AID 2283388);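 further: nuclear to cytoplasmic ratio of reconstituted Venus YFP fluorescence in fixed imaged cells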
Procedure, shortened: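 Cells carrying the PPARg/SRC-1 fragment-complementation reporter receive compound for 24 hours, are fixed and counterstained with Draq5, then imaged. Increased nuclear relative to cytoplasmic YFP fluorescence above DMSO baseline indicates binding activity.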

[5] = read-out: Tumor necrosis factor receptor superfamily member 6 (Homo sapiens) (UniProt P25445); assay: LTEA_HepaRG_FAS: Life Technologies and Expression Analysis (LTEA) Assay for Fas cell surface death receptor (FAS) using HepaRG (AID 2283447; active means hit-call score of the fitted dose curve at least 0.9, where 1 is the maximum; inactive means score below 0.9); conditions: mRNA level, 48 h; actives raise or lower the signal
Procedure, shortened: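 Differentiated HepaRG cells in serum-free induction medium were exposed 48 h to 8 half-log concentrations up to 100 uM in 0.5% DMSO, in duplicate. FAS mRNA was measured by qRT-PCR normalised to ACTB, GAPDH and POLR2A; bidirectional fit versus DMSO.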

[6] = target: Retinoic acid receptor RXR-alpha (Homo sapiens) (UniProt P19793); assay: OT_NURR1_NURR1RXRa_0480: Odyssey Thera (OT) 8-hour HEK293T Protein Complementation Assay for Nurr1/retinoid X receptor (RXR) (AID 2283385)
Sequence of Retinoic acid receptor RXR-alpha (Homo sapiens) (P19793 whole entry, looked up, the tested form may be a part): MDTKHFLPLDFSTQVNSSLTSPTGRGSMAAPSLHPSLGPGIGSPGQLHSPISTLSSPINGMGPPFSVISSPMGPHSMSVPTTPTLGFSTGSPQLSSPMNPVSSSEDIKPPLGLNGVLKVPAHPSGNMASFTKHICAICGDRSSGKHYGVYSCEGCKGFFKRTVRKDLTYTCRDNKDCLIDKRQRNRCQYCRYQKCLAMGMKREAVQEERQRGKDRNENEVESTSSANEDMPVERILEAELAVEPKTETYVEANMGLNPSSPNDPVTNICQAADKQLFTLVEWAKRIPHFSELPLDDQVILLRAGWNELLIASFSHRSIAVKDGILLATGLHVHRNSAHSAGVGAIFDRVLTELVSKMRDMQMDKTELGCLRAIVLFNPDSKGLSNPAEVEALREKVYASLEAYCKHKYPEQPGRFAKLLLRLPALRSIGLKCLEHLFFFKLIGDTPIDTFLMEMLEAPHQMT
Procedure, shortened: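 Read-out: fluorescence from protein-fragment complementation between Nurr1 and RXRα in human HEK293T cells, 8 h after dosing. DMSO served as negative control; increased signal counted as activity.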

[7] = target: Retinoic acid receptor RXR-alpha (Homo sapiens) (UniProt P19793); assay: OT_NURR1_NURR1RXRa_1440: Odyssey Thera (OT) 24-hour HEK293T Protein Complementation Assay for Nurr1/retinoid X receptor (RXR) (AID 2283386)
Procedure, shortened: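 Fluorescence PCA read-out; HEK293T; 24 h post-dose; bait/prey fused to reporter fragments; gain-of-signal fit vs DMSO negative control.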

[8] = CEETOX_H295R_OHPREG: CeeTox H295R High-throughput Steroidogenesis Assay for OH-Pregnenolone (OHPREG) (AID 2283434; active means hit-call score of the fitted dose curve at least 0.9, where 1 is the maximum; inactive means score below 0.9); conditions: actives raise or lower the signal
Procedure, shortened: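 H295R, 10 uM forskolin pre-stim 48 h; test chemical 48 h, 0.1% DMSO final. MTBE extraction, reverse-phase C18 HPLC-ESI+ MS/MS of medium. Gain/loss vs DMSO; viability by MTT in same wells.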

[9] = CEETOX_H295R_OHPROG: CeeTox H295R High-throughput Steroidogenesis Assay for OH-Progesterone (OHPROG) (AID 2283435; active means hit-call score of the fitted dose curve at least 0.9, where 1 is the maximum; inactive means score below 0.9;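 on AC50: 17alpha-hydroxyprogesterone secreted into medium measured by HPLC-MS/MS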); conditions: actives raise or lower the signal
Procedure, shortened: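 HPLC-MS/MS quantification of 17alpha-hydroxyprogesterone secreted by H295R cells after 48 h chemical exposure, following 48 h 10 uM forskolin prestimulation. Gain or loss of signal fitted relative to DMSO. Viability checked by MTT in the same wells.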

[10] = CEETOX_H295R_PROG: CeeTox H295R High-throughput Steroidogenesis Assay for Progesterone (PROG) (AID 2283442; active means hit-call score of the fitted dose curve at least 0.9, where 1 is the maximum; inactive means score below 0.9); conditions: actives raise or lower the signal
Procedure, shortened: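 Measured analyte is progesterone secreted by H295R cells at 48 h of chemical treatment, following 10 uM forskolin priming. Quantitation used HPLC-MS/MS against a 7-point standard curve; cytotoxicity was checked by MTT absorbance.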

[11] = CEETOX_H295R_11DCORT: CeeTox H295R High-throughput Steroidogenesis Assay for 11-Deoxycortisol (11DCORT) (AID 2283432; active means hit-call score of the fitted dose curve at least 0.9, where 1 is the maximum; inactive means score below 0.9); conditions: actives raise or lower the signal
Procedure, shortened: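 Steroidogenesis in human H295R cells: 48 h chemical exposure after forskolin priming, 11-deoxycortisol measured by LC-MS/MS.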

[12] = CEETOX_H295R_DOC: CeeTox H295R High-throughput Steroidogenesis Assay for DOC (AID 2283439; active means hit-call score of the fitted dose curve at least 0.9, where 1 is the maximum; inactive means score below 0.9); conditions: actives raise or lower the signal
Procedure, shortened: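 Human adrenocortical H295R cells, passages up to 10, received 10 uM forskolin for 48 h before chemical addition. After another 48 h exposure in 0.1% DMSO, secreted DOC was measured by LC-MS/MS, with gain or loss fitted against DMSO controls.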

[13] = target: Estrogen receptor (Homo sapiens) (UniProt P03372); assay: OT_ERa_GFPERaERE_0480: Odyssey Thera (OT) 8-hour HeLa Transcription Induction Assay for Estrogen Receptor (AID 2283381; active means hit-call score of the fitted dose curve at least 0.9, where 1 is the maximum; inactive means score below 0.9)
Sequence of Estrogen receptor (Homo sapiens) (P03372 whole entry, looked up): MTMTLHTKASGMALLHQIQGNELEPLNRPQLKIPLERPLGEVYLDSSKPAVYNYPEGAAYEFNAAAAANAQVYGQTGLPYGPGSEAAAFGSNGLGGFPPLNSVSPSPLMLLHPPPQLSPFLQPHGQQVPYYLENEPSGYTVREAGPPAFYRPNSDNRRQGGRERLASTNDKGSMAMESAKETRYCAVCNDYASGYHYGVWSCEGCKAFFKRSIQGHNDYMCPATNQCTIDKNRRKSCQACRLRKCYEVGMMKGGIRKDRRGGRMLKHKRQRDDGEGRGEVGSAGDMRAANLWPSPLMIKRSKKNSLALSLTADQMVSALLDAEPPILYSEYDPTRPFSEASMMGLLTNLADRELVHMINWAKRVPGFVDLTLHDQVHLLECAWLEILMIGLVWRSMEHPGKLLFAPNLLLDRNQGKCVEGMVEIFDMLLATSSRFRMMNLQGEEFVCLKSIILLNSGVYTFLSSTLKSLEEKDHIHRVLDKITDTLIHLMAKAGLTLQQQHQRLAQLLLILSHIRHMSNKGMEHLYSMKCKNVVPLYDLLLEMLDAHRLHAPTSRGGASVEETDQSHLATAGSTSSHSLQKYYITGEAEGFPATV
Procedure, shortened: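 GFP-ERE reporter, HeLa, 8 h exposure. Readout: fluorescence microscopy, high-content image analysis. Fit direction positive vs DMSO negative control.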

[14] = target: Estrogen receptor (Homo sapiens) (UniProt P03372); assay: OT_ERa_GFPERaERE_0120: Odyssey Thera (OT) 2-hour HeLa Transcription Induction Assay for Estrogen Receptor (AID 2283382)
Procedure, shortened: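 Fluorescence microscopy read-out: inducible fluorescent protein reporter in HeLa cells, imaged 2 h post-dose. Signal increase over DMSO negative control fitted as single primary endpoint via high content image analysis.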

[15] = CEETOX_H295R_CORTISOL: CeeTox H295R High-throughput Steroidogenesis Assay for Cortisol (AID 2283438; active means hit-call score of the fitted dose curve at least 0.9, where 1 is the maximum; inactive means score below 0.9;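 further: cortisol secreted into medium quantified by LC-MS/MS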); conditions: actives raise or lower the signal
Procedure, shortened: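 Read-out: cortisol in culture medium by reverse-phase C18 HPLC with ESI-positive tandem MS, after MTBE liquid-liquid extraction. Cells: human adrenal H295R, forskolin-primed (10 uM, 48 h) before 48 h chemical exposure in 0.1% DMSO.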

[16] = CEETOX_H295R_ESTRADIOL: CeeTox H295R High-throughput Steroidogenesis Assay for Estradiol (AID 2283440; active means hit-call score of the fitted dose curve at least 0.9, where 1 is the maximum; inactive means score below 0.9;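 further: estradiol secreted into medium quantified by LC-MS/MS after dansyl derivatisation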); conditions: actives raise or lower the signal
Procedure, shortened: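 Readout is estradiol in conditioned medium, quantified by reverse-phase HPLC-MS/MS against a 7-point standard curve. Cells: H295R, forskolin-stimulated, then dosed 48 h in 0.1% DMSO; activity fitted in both directions relative to DMSO.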

[17] = CEETOX_H295R_ESTRONE: CeeTox H295R High-throughput Steroidogenesis Assay for Estrone (AID 2283441; active means hit-call score of the fitted dose curve at least 0.9, where 1 is the maximum; inactive means score below 0.9;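 further: estrone secreted into medium measured by LC-MS/MS after dansyl derivatization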); conditions: actives raise or lower the signal
Procedure, shortened: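 Forskolin-stimulated H295R cells are treated 48 h with chemical, and estrone in the medium is measured by LC-MS/MS. Activity is fitted in both directions relative to DMSO controls, with chemicals diluted until MTT viability reaches at least 70%.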

Measured: AC50

O=C(O)c1cccnc1
inactive: [1] | [2] | [3] | [4] | [5]

CC(C)c1cccc(C(C)C)c1NC(=O)NS(=O)(=O)c1cc(C(C)(C)O)co1
inactive: [1] | [2] | [6] | [7] | [5]

CC(=O)O[C@]1(C(C)=O)CC[C@H]2[C@@H]3C=C(Cl)C4=CC(=O)[C@@H]5C[C@@H]5[C@]4(C)[C@H]3CC[C@@]21C
inactive: [1] | [3] | [4] | [10] | [5]
active: [6] 28 µM | [7] 82.6 µM | [8] 2.37 µM | [9] 3.63 µM

Oc1ccccc1O
active: [1] 31 µM | [7] 16 µM and 23.7 µM
not listed: [2] | [13] | [14] | [15] | [16] | [17]
inactive: all other assays above

C/C=C/c1ccc(OC)cc1
inactive: [1] | [6] | [3] | [4] | [5]

CC(C)(C)c1ccccc1
inactive: [1] | [6] | [7] | [5]

CCCCC(CC)CO (stereo not drawn)
inactive: [1] | [2] | [6] | [7] | [3] | [4] | [5]

CCCCCCCC(=O)OC
inactive: [1] | [13] | [14] | [6] | [7] | [3] | [4] | [5]

CCCCC(CC)COP(=O)(OCC(CC)CCCC)OCC(CC)CCCC (stereo not drawn)
active: [2] 67.1 µM | [7] 76.1 µM
inactive: [1] | [6] | [7] | [3] | [4] | [5]

S=c1[nH]c2ccccc2s1
active: [8] 78.9 µM | [9] 73.1 µM
not listed: [6] | [13] | [14] | [16] | [17]
inactive: all other assays above

O=C(N[C@@H](c1ccccc1)[C@@H]1CCCCN1)c1cccc(C(F)(F)F)c1Cl
inactive: [1] | [13] | [14] | [3] | [4] | [5]
active: [2] 11.4 µM

CCCCCCCCCCCCCCCCO
inactive: [1] | [13] | [14] | [6] | [7] | [3] | [4] | [5]

Cc1cn([C@H]2C=C[C@@H](CO)O2)c(=O)[nH]c1=O
inactive: [1] | [6] | [3] | [4] | [5]

CO[C@@H]1COCC[C@@H]1N[C@@H]1CC[C@@](C(=O)N2CCc3ncc(C(F)(F)F)cc3C2)(C(C)C)C1
inactive: [1] | [6] | [3] | [4] | [5]

N[C@@H](Cc1c[nH]c2ccccc12)C(=O)O
inactive: [1] | [6] | [7] | [3] | [4] | [5]

O=C1O[C@H]([C@H](O)CO)C(O)=C1O
inactive: [1] | [6] | [7] | [3] | [4] | [5]

CC1(C)C(=O)NC(=O)N1CO
inactive: [13] | [14] | [6] | [3] | [4] | [5]
active: [1] 57.3 µM

O=C(O)CC(O)(CC(=O)O)C(=O)O
inactive: [1] | [13] | [14] | [3] | [4] | [5]

CN(C)CCCN(C)CCCN(C)C
inactive: [1] | [13] | [14] | [2] | [6] | [7] | [3] | [4] | [5]

O=[Si]=O
inactive: [1] | [13] | [14] | [3] | [4]

CCCCCCCCCCCCCCOS(=O)(=O)O
active: [13] 92.3 µM | [6] 79.4 µM
inactive: [1] | [14] | [6] | [7] | [3] | [4] | [5]

Oc1ccc(O)cc1
active: [1] 26.4 µM | [7] 44 µM | [12] 2.16 µM | [10] 3.17 µM
not listed: [2]
inactive: all other assays above
